The record followed here is PubChem BioAssay (NCI).

The panel holds about 83,000 compounds, 20% with a hit somewhere; the sample as a whole holds those more often.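 Negative percent growth values reflect cell death: -40 means 40% of the cells present at the start died, and -100 means all died.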 Values without a mark were called inactive. Active and inactive are the calls of the source. The calls were made as follows: active = growth percent below 10; inactive = the rest.

Assay in all cases: NCI-60 one-dose screen, 48 h (100 = growth as untreated, 0 = no growth, -100 = all killed)
One test deals with SK-MEL-2 melanoma. The settings on record: 10 µM.
The subject of another test is EKVX NSCLC. The following applies: 10 µM unless noted.
The subject of a further test is SN12C renal. The settings on record: 10 µM unless noted.
In another test the test system is UO-31 renal. The settings on record: 10 µM unless noted.
The test system of a further test is TK-10 renal. The following applies: 10 µM unless noted.
The next test deals with ACHN renal. The following applies: 10 µM unless noted.
The next test relates to A498 renal. The following applies: 10 µM unless noted.
A further test relates to CCRF-CEM leukemia. The settings on record: 10 µM unless noted.
Another test relates to MOLT-4 leukemia. The settings on record: 10 µM unless noted.
A further test relates to SR leukemia. The following applies: 10 µM unless noted.
The test system of a further test is RPMI-8226 leukemia. The settings on record: 10 µM unless noted.
Another test concerns OVCAR-8 ovarian. The settings on record: 10 µM unless noted.
For the next test, the system named is OVCAR-5 ovarian. The settings on record: 10 µM unless noted.
The next test deals with OVCAR-4 ovarian. The settings on record: 10 µM unless noted.
In the next test the test system is SK-OV-3 ovarian. The settings on record: 10 µM unless noted.
Another test has as its system IGROV1 ovarian. The settings on record: 10 µM unless noted.
A further test has as its system OVCAR-3 ovarian. The following applies: 10 µM unless noted.
A further test deals with HS 578T breast. The following applies: 10 µM.
The test system of another test is NCI/ADR-RES ovarian. The following applies: 10 µM unless noted.

In the case of `CC(CCCC(=O)O)c1ccoc1` (configuration not stated), the growth was 105% with SK-MEL-2 melanoma; 96% in the test on EKVX NSCLC; 105% with SN12C renal; 86.2% in the test with UO-31 renal; 98.3% with TK-10 renal; 111% with ACHN renal. Further, the growth in the test on A498 renal is 110%; with CCRF-CEM leukemia, 109%; in the test on MOLT-4 leukemia it was 109%; in the test with SR leukemia it was 102%; in the test on RPMI-8226 leukemia, 104%; in the test on OVCAR-8 ovarian, 109%. Moreover, the growth in the test with OVCAR-5 ovarian is 105%; with OVCAR-4 ovarian it was 99.7%; with SK-OV-3 ovarian, 95.1%; in the test on IGROV1 ovarian, 102%; with OVCAR-3 ovarian, 105%; in the test on HS 578T breast, 112%. Moreover, the growth in the test on NCI/ADR-RES ovarian is 104%.

Consider `Clc1ccc2c(NCCCNCc3ccc4c(c3)OCO4)ccnc2c1`, for which the growth in the test on SK-MEL-2 melanoma is 29.3%; in the test with EKVX NSCLC, 71.8%; in the test with SN12C renal it was 66.6%; in the test on UO-31 renal, 35.8%; with TK-10 renal, 78.4%; in the test on ACHN renal it was 40.6%. The growth with A498 renal was 101%; in the test with CCRF-CEM leukemia, 41.7%; in the test with MOLT-4 leukemia it was 25.1%; in the test on SR leukemia it was -22.9% (active); in the test on RPMI-8226 leukemia it was 22%; in the test on OVCAR-8 ovarian it was 30.7%. Also, the growth in the test on OVCAR-5 ovarian was 85.8%; with OVCAR-4 ovarian, 59.1%; with SK-OV-3 ovarian, 71.2%; in the test on IGROV1 ovarian, 57.3%; with OVCAR-3 ovarian, 63.7%; in the test on HS 578T breast, 78.9%. The growth in the test on NCI/ADR-RES ovarian was 74.3%.

Turning to `CCN1CCN(c2nc(C)cc(N(CCNc3ccnc4cc(Cl)ccc34)Cc3ccc4c(c3)OCO4)n2)CC1`, the growth is -55.8% (active) with SK-MEL-2 melanoma; 68.2% in the test on EKVX NSCLC; 59.3% with SN12C renal; -41.7% (active) with UO-31 renal; -47.1% (active) in the test with TK-10 renal; -17.2% (active) in the test with ACHN renal. Moreover, the growth in the test with A498 renal was 53.2%; in the test with CCRF-CEM leukemia, -1.37% (active); with MOLT-4 leukemia, -3.96% (active); in the test on SR leukemia, -35.2% (active); with RPMI-8226 leukemia it was -30.4% (active); in the test on OVCAR-8 ovarian it was 16.1%. Besides, the growth in the test on OVCAR-5 ovarian was 78.2%; with OVCAR-4 ovarian it was 34.1%; with SK-OV-3 ovarian, 74.8%; in the test with IGROV1 ovarian, 42.7%; with OVCAR-3 ovarian, 20.9%; in the test on HS 578T breast it was 22.1%. Also, in the test with NCI/ADR-RES ovarian, the growth is 36.4%.

Consider `CC(C)c1ccc(/C=N/Nc2nc3ccccc3s2)cc1`, for which the growth with SK-MEL-2 melanoma is 106%; in the test on EKVX NSCLC it was 87.2%; in the test with SN12C renal, 86.3%; in the test with UO-31 renal it was 57.1%; in the test on TK-10 renal, 148%; in the test with ACHN renal, 103%. Also, the growth in the test with A498 renal is 92.8%; with CCRF-CEM leukemia it was 84.8%; in the test with MOLT-4 leukemia, 70.5%; in the test with SR leukemia, 89.9%; in the test on RPMI-8226 leukemia, 88.4%; in the test with OVCAR-8 ovarian, 87.5%. Moreover, the growth in the test with OVCAR-5 ovarian is 102%; in the test on OVCAR-4 ovarian it was 81.4%; in the test on SK-OV-3 ovarian, 89.4%; in the test on IGROV1 ovarian it was 70%; in the test on OVCAR-3 ovarian it was 88.7%; with HS 578T breast, 92.8%. Further, in the test with NCI/ADR-RES ovarian, the growth is 92.6%.

For `CCN(CC)CCNc1ccc(N=Nc2cnc3ccccc3c2)c2ccccc12`, the growth in the test with SK-MEL-2 melanoma was -76.9% (active); in the test with EKVX NSCLC, -2.28% (active); with SN12C renal it was -88.9% (active); in the test on UO-31 renal, -94.2% (active); in the test on TK-10 renal, -79% (active); in the test on ACHN renal, -69.6% (active). The growth was -91.5% (active) with A498 renal; -78.2% (active) with CCRF-CEM leukemia; -49.7% (active) in the test with MOLT-4 leukemia; -53.1% (active) with SR leukemia; -90.1% (active) in the test with OVCAR-8 ovarian; -86.6% (active) in the test on OVCAR-5 ovarian. In addition, the growth is -25.3% (active) with OVCAR-4 ovarian; -77.2% (active) with SK-OV-3 ovarian; -92.8% (active) in the test with IGROV1 ovarian; -73.2% (active) in the test on OVCAR-3 ovarian; -73.9% (active) with HS 578T breast.

On to `CC(C)(C)C(=O)OCOP(=O)(OCOC(=O)C(C)(C)C)C1CCCN(OC(=O)c2ccccc2)C1=O` (configuration not stated), for which the growth in the test with SK-MEL-2 melanoma is 51%; in the test with EKVX NSCLC, 21.4%; in the test with SN12C renal, 4.97% (active); in the test on UO-31 renal, 11.5%; in the test with TK-10 renal, 11.7%; in the test on ACHN renal, 15.7%. The growth was 10.9% in the test on A498 renal; 4.03% (active) in the test on CCRF-CEM leukemia; 7.12% (active) in the test on MOLT-4 leukemia; 7.15% (active) in the test on SR leukemia; -30.8% (active) in the test with RPMI-8226 leukemia; 7.36% (active) with OVCAR-8 ovarian. Moreover, the growth in the test with OVCAR-5 ovarian was 65.5%; in the test on OVCAR-4 ovarian, 31.9%; with SK-OV-3 ovarian, 20.6%; in the test on IGROV1 ovarian it was 5.28% (active); in the test with OVCAR-3 ovarian, 7.34% (active); in the test on HS 578T breast, 8% (active). Besides, the growth in the test on NCI/ADR-RES ovarian is 3.76% (active).
